Measured values: PubChem BioAssay (NCI)
The panel holds about 79,000 compounds, 15% with a hit somewhere; the sample as a whole holds those more often. No stated cut-off is given here; in the data, active means growth inhibition above about 70%; inactive means the rest.

Assays:
[1] = NCI Yeast Anticancer Drug Screen. Data for the rad50 strain (AID 155);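 further: 0% = growth of vehicle-only cultures of the same strain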; details: S. cerevisiae rad50 strain growth inhibition; at 50.0 µM; stronger effect = higher value
Summary of the method: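 Readout: growth inhibition relative to vehicle-treated cultures. Compound exposure was carried out in a genetically defined yeast strain deficient in DNA damage repair.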

[2] = NCI Yeast Anticancer Drug Screen. Data for the mec2-1 strain (AID 157); details: S. cerevisiae mec2-1 strain, at 50.0 µM, stronger effect = higher value
Summary of the method: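 Test agents were screened against the mec2-1 yeast strain, with defined DNA repair or cell cycle alteration. Growth was scored as inhibition against vehicle-only controls.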

[3] = NCI Yeast Anticancer Drug Screen. Data for the sgs1 mgt1 strain (AID 161);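 further: 0% = growth of cultures given vehicle only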; details: S. cerevisiae sgs1 mgt1 strain, at 50.0 µM, stronger effect = higher value
Summary of the method: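 Mutant yeast exposed to compound; growth scored against vehicle-only wells.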

[4] = NCI Yeast Anticancer Drug Screen. Data for the cln2 rad14 strain (AID 165);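 further: 0% = growth equal to vehicle treated cultures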; details: S. cerevisiae cln2 rad14 strain, at 50.0 µM, stronger effect = higher value
Summary of the method: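 Growth of compound-exposed yeast (cln2 rad14 genotype) measured and expressed as inhibition relative to vehicle.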

[5] = NCI Yeast Anticancer Drug Screen. Data for the bub3 strain (AID 167); details: S. cerevisiae bub3 mutant strain, at 50.0 µM, stronger effect = higher value
Summary of the method: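 Readout: yeast growth inhibition, expressed relative to vehicle-only wells. The test organism is a mutant strain from a panel with lesions in DNA repair or checkpoint genes.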

[6] = NCI Yeast Anticancer Drug Screen. Data for the mlh1 rad18 strain (AID 175); details: S. cerevisiae mlh1 rad18 strain growth inhibition; at 50.0 µM; stronger effect = higher value
Summary of the method: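 In this whole-cell yeast screen, a strain with altered DNA damage repair is challenged with compound, and its growth is measured against matched vehicle-treated controls.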

Measured: growth inhibition

C=CCC(O)c1ccc2c(c1)OCO2 (stereo unspecified)
inactive: [1] -1% | [2] 13.3% | [3] -9.8% | [4] -40% | [5] -4.25% | [6] 10.1%

CCOC(=O)/C(Cc1cnc2ccccc2n1)=N\O
inactive: [1] -1% | [2] -4.4% | [3] -8.95% | [4] -52.5% | [5] 5.7% | [6] -24.9%

NCOC(=O)Cc1ccc(Br)cc1
inactive: [1] 14.8% | [2] 6.65% | [3] -0.35% | [4] -2.55% | [5] 4.15% | [6] 18.6%

CC(c1ccccc1)C(OCc1ccccc1)OCc1ccccc1 (stereo unspecified)
inactive: [1] -17.1% | [2] 9.15% | [3] 4.55% | [4] -36.5% | [5] 22.6% | [6] 1.2%

NC(CO)C(O)C(O)C(O)CO (stereo unspecified)
inactive: [1] 6.8% | [2] 4.5% | [3] 3.35% | [4] 6.7% | [5] 2.35% | [6] -0.45%

COc1cc2c(cc1OC)C[N+]1(C)CCc3cc(OC)c(OC)cc3C1C2 (stereo unspecified)
inactive: [1] -16% | [2] -30.9% | [3] -9.9% | [4] 9.1% | [5] -8% | [6] -5.55%

CCc1nnc2sc(=S)[nH]n12
inactive: [1] -7.65% | [2] -14.6% | [3] -15.8% | [4] -7.4% | [5] 2.45% | [6] -12.9%

Nc1nc2c(c(=O)[nH]1)CN(CCCN1CCOCC1)CN2
inactive: [1] -36.2% | [2] -26.1% | [3] -19.1% | [4] 68% | [5] -30% | [6] 0%

C(=N\c1nccs1)/c1ccc(/C=N/c2nccs2)cc1
inactive: [1] -5.2% | [2] -5.2% | [3] 1.6% | [4] 9% | [5] 12.1% | [6] 7%

CC(CCl)NC(=O)Nc1cccc2c1CCCC2 (stereo unspecified)
inactive: [1] -12.5% | [2] 0.3% | [3] -3.9% | [4] -36% | [5] -2.6% | [6] 18.8%

O=C(CCc1n[nH]c(=S)o1)Nc1ccccc1
inactive: [1] 18.4% | [2] 17.4% | [3] 30.4% | [4] 15.8% | [5] 14.1% | [6] 35.3%

O=C1OC(C2OC(=O)C(=O)C2C(=O)c2ccccc2Cl)C(C(=O)c2ccccc2Cl)C1=O (stereo unspecified)
inactive: [1] 58.4% | [2] 23.9% | [3] 49.5% | [4] 19.1% | [5] 7.15% | [6] 53.5%

C[C@@H](O)[C@H](NSc1ccccc1[N+](=O)[O-])C(=O)NCCc1nc(-c2nc(C(=O)NCCCBr)cs2)cs1
inactive: [1] -0.8% | [2] 2.35% | [3] -2.1% | [4] -21.5% | [5] 1.55% | [6] 13%

O=C(Nc1ccccc1-c1ccccc1)c1cccnc1
inactive: [1] 2.65% | [2] 22.6% | [3] 9.2% | [4] 8.1% | [5] -11.2% | [6] 5.45%

O=Cc1cccc(OC(=O)Nc2ccccc2)c1
inactive: [1] 39% | [2] 24.8% | [3] 24.5% | [4] -17.5% | [5] 17.1% | [6] 0.95%

CC1=C(C(=O)Nc2cc(F)c(F)cc2F)C(c2cccc([N+](=O)[O-])c2)C(C(=O)Nc2ccccc2C(F)(F)F)=C(C)N1 (stereo unspecified)
inactive: [1] 20.4% | [2] 21.8% | [3] 8.4% | [4] 2.15% | [5] 9.75% | [6] -2.65%

CNC(=O)n1cncn1
inactive: [1] -10.6% | [2] 3.35% | [3] -9.75% | [4] 0.1% | [5] -2.2% | [6] -12.7%

CCOC(=O)C(C(=O)OCC)=C(C)C
inactive: [1] -9.9% | [2] -32% | [3] -12.2% | [4] -3.1% | [5] -26.1% | [6] -37.3%

CCCc1cc(C(=O)OC/C(C)=N/O)c2ccccc2n1
inactive: [1] -8.15% | [2] 0.7% | [3] 11.3% | [4] -7.75% | [5] 24.6% | [6] 9.4%

CCN(CC)CCNc1nnc(NCCN(CC)CC)c2cc3ccccc3cc12
inactive: [1] 3.75% | [2] 21% | [3] -10.1% | [4] -4.45% | [5] -0.25% | [6] 6.8%

CCn1c2ccccc2c2cc(/C=N/N=C/c3ccc4c(c3)c3ccccc3n4CC)ccc21
inactive: [1] -17.8% | [2] 5.15% | [3] -11.6% | [4] -13.7% | [5] -1.8% | [6] -18.9%
